Assay results as given in PubChem BioAssay AID651704 (Broad Institute, 2012).
Where “and” joins values, the source holds several entries; their conditions need not be identical. Equal entries are not always repeated. Screen size: about 350,000 compounds; about 1,600 (0.46%) were called active.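 Rule for the calls: active = every replicate reaching a set inhibition limit, whatever the replicate mean (cut at about 25% in these data); inconclusive = mean inhibition reaches that limit but some replicates miss it; inactive = the rest.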 The sample as a whole holds a higher share of actives than the screen did. A structure can be active in one record and inactive in another.

The compounds below were run against Protein AF-9 (Homo sapiens) (UniProt P42568) (assay: inhibitors of AF4 peptide binding to AF9, primary screen, biochemical, AlphaScreen, biotin-AF4 peptide, FLAG-AF9, single point (AID 651704;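 note: 0% = plate neutral control median and 100% = total signal loss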)). Conditions: at 10 µM, stronger effect = higher value.
Chain of Protein AF-9 (Homo sapiens) (P42568 whole entry, looked up): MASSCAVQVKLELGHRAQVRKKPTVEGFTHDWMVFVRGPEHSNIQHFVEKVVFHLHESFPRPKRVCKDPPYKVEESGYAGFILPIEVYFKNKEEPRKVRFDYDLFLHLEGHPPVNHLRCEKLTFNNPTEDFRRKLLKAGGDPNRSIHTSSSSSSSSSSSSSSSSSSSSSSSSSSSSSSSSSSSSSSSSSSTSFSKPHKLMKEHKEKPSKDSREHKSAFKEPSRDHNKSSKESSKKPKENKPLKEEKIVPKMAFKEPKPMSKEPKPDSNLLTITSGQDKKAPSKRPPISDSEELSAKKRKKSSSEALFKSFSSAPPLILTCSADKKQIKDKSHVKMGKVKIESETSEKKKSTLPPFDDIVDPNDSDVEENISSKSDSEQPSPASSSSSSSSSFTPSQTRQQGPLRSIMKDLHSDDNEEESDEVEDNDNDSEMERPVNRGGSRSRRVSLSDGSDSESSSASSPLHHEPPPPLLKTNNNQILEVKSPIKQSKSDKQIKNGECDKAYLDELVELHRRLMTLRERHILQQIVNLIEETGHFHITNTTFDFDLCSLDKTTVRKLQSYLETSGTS

Compound | inhibition
C/C(=N\NC(=O)c1ccccc1F)c1ccccn1 | -1.33% (inactive)
CCN(CC)c1ccc(/C=N/Nc2nc(C)cc(C)n2)c(O)c1 | 79.7% (active)
CN(C)C(=O)C[C@@H]1CC[C@@H](NC(=O)NC2CCCC2)[C@@H](CO)O1 | -1.49% (inactive)
C[C@@H]1CCCCO[C@@H](CN(C)Cc2ccncc2)[C@H](C)CN([C@H](C)CO)C(=O)c2cc(N(C)C)ccc2O1 | 1.48% (inactive)
Cc1ccc2c(c1)C1CN(C)CCC1N2C(=S)Nc1ccc(OC(F)F)cc1 (stereo not given) | 5.25% (inactive)
COc1ccccc1-c1ccc([C@H]2[C@@H](CO)N(CC3CC3)C23CN(S(C)(=O)=O)C3)cc1 | 0.485% (inactive)
CCCC#Cc1ccc([C@H]2[C@H]3CN(C(=O)Nc4ccc(F)cc4)CC(=O)N3[C@H]2CO)cc1 | 0.647% (inactive)
Cc1cccc(-c2ccc([C@@H]3[C@H]4CN(C(=O)c5ccccc5)CC(=O)N4[C@H]3CO)cc2)c1 | 2.35% (inactive)
CNC(=O)CN1C(=O)NC(c2ccccc2)(c2ccccc2)C1=O | 0.637% (inactive)
CN(C)CCNC(=O)c1ccc(-c2cn3c(-c4ccc(Oc5ccccc5)cc4)cnc3cn2)cc1 | 34.2% (active)
CO[C@@H]1CN(C)C(=O)c2ccc(NC(=O)c3ccccc3F)cc2OC[C@@H](C)N(CC2CCOCC2)C[C@H]1C | 1.64% (inactive)
Cc1ccc2c(c1)C1CN(C)CCC1N2S(=O)(=O)c1ccc(Oc2ccc([N+](=O)[O-])cc2)cc1 (stereo not given) | 20.9% (inactive) and 27.4% (active)
C[C@H]1CN([C@@H](C)CO)C(=O)Cc2cc(N(C)C)ccc2O[C@@H]1CN(C)Cc1ccc(-c2ccccc2)cc1 | 51.6% (active)
Cc1ccc(S(=O)(=O)N2C[C@@H](O)COC[C@@H]3O[C@H](CC(=O)NCCCN(C)C)CC[C@H]32)cc1 | -2.12% (inactive)
CN(C)C(=O)c1cccc(-c2ccc([C@H]3[C@H](CO)N4C(=O)CN(C(=O)C5CCCCC5)C[C@@H]34)cc2)c1 | -3% (inactive)
CCCNC(=O)N1CC2(CCN(C(=O)C3CC3)CC2)c2c([nH]c3cc(OC)ccc23)[C@H]1CO | -0.242% (inactive)
CO[C@H]1CN(C)C(=O)c2ccc(NC(=O)C3CC3)cc2OC[C@@H](C)N(Cc2ccc(F)cc2)C[C@@H]1C | 2.37% (inactive)
O=C(Nc1nnc(SCc2ccccc2Cl)s1)c1cccc([N+](=O)[O-])c1 | 48% (active)
CC(=O)c1ccc(OCC(O)CN2CCN(S(=O)(=O)c3cccc(Br)c3)CC2)cc1 (stereo not given) | 0.541% (inactive)
Cc1cc2oc(=O)cc(CN3CCN(Cc4ccccc4)CC3)c2cc1C | 2.48% (inactive)
